Test results taken from the supplement of paper PMC4894684.
Where a name gives a salt, the structure may show the parent alone. ± gives the standard deviation of the averaged measurements.

test system: Toxoplasma gondii RH (in HFF); assay: parasite growth relative to the screen mean (all compounds = 100%); higher = less inhibition of parasite growth; details: 5 µM; 72 h; oxygen 21 %
Summary of the method: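 Confluent human foreskin fibroblasts in 96-well plates received library compounds by pin transfer at 5 µM final, taken from 10 mM DMSO stocks. Within 2 h the cells were infected with RH β-Gal–GFP Toxoplasma at MOI 1:5 and cultured 72 h at 21% O2. A CPRG β-Gal assay read against in-plate standard curves gave parasite number, and growth is stated relative to the screen mean, where all compounds = 100%, averaged across two screens.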

Structure (SMILES) | parasite growth
CC(Oc1ccc(O)cc1)(P(=O)(O)O)P(=O)(O)O | 101 ± 21%
Cc1ccc(S(=O)(=O)/C=C/C#N)cc1 | 135 ± 27%
CC1(C)Oc2ccc(C#N)cc2[C@@H](N2CCCC2=O)[C@@H]1O [Levcromakalim] | 158 ± 31%
OCCNCCCOc1cccc(Cl)c1Cl [2,3-DCPE hydrochloride] | 103 ± 8.3%
NC(N)=Nc1ccc(Cl)cc1 [4-Chlorophenylguanidine hydrochloride] | 125 ± 3.5%
O=C1Nc2ccc(I)cc2/C1=C/c1cc(Br)c(O)c(Br)c1 | 114 ± 18%
O=C1C(SCCO)=C(SCCO)C(=O)c2ccccc21 | 180 ± 14%
CCCCCCN(CCCCCC)C(=O)Cc1c(-c2ccc(Cl)cc2)[nH]c2ccc(Cl)cc12 | 175 ± 22%
COC1(C2=NCCN2)COc2ccccc2O1 (centres undefined) | 136 ± 3.9%
CN(Cc1cnc2nc(N)nc(N)c2n1)c1ccc(C(=O)N[C@@H](CCC(=O)O)C(=O)O)cc1 [Methotrexate] | 161 ± 27%
CC(=Cc1ccc(C(=O)O)cc1)c1ccc2c(c1)C(C)(C)CCC2(C)C | 120 ± 27%
COC(=O)/C=C/c1cccc(N(Cc2ccc(-c3ccc(N(C)C)cc3)cc2)C(=O)C2CCCCC2)c1 [Fexaramine] | 159 ± 7.7%
CC[C@@H]1C(=O)OC[C@@H]1Cc1cncn1C [Pilocarpine hydrochloride] | 76.5 ± 19%
C[C@@H](CN1CCC(n2c(=O)[nH]c3cc(Cl)ccc32)CC1)NC(=O)c1ccc2ccccc2c1 | 5.93 ± 2.3%
Clc1ccccc1CNCC1CCC(CNCc2ccccc2Cl)CC1 (centres undefined) | 38.9 ± 23%
N[C@@H](CSS(=O)(=O)O)C(=O)O [S-Sulfo-L-cysteine sodium salt] | 101 ± 6.6%
CCC1=C(C)CN(C(=O)NCCc2ccc(S(=O)(=O)NC(=O)N[C@H]3CC[C@H](C)CC3)cc2)C1=O [Glimepiride] | 149 ± 43%
CCOc1cc(C(=O)Nc2ccc(Cl)c(-c3nc4ccccc4[nH]3)c2)cc(OCC)c1OCC | 23.3 ± 3.9%
CCn1ccnc1CC1COc2ccccc2O1 (centres undefined) [Imiloxan hydrochloride] | 120 ± 7%
CCN1CCC[C@H]1CNC(=O)c1cc(S(N)(=O)=O)ccc1OC [(S)-(-)-Sulpiride] | 93.2 ± 3.8%

Structure (SMILES) | parasite growth
COc1cc2c(cc1C(F)(F)F)N(C(=O)Nc1cc(F)cc(-c3cccnc3)c1)CC2 | 29.9 ± 3.3%
C=CCn1c(=O)n([C@@H]2O[C@H](CO)[C@@H](O)[C@H]2O)c2nc(N)[nH]c(=O)c21 | 116 ± 8.2%
CCN(CC)CC1CCCCN1CC(=O)N1c2ccccc2C(=O)Nc2cccnc21 (centres undefined) | 146 ± 36%
CCCN(CC1CC1)c1nc(C)nc(Nc2c(Cl)cc(Cl)cc2Cl)c1Cl | 116 ± 14%
CC1(C)Oc2ccc(C#N)cc2[C@H](N2CCCC2=O)[C@H]1O [Cromakalim] | 127 ± 5.1%
N[C@H](C(=O)O)c1ccc(O)c(C(=O)O)c1 [(S)-3-Carboxy-4-hydroxyphenylglycine] | 153 ± 9.2%
O=C1C=CC(=O)C2=C1C1c3ccccc3C2c2ccccc21 | 137 ± 48%
O=S(=O)(NCCNC/C=C/c1ccc(Br)cc1)c1cccc2cnccc12 [H 89 dihydrochloride] | 26.2 ± 27%
COC(=O)C1=C(C)NC(C)=C(C(=O)OC(C)C)C1c1cccc2nonc12 (centres undefined) [Isradipine] | 43.3 ± 5.6%
C[C@H](NC(=O)/C(C#N)=C/c1ccc(O)c(O)c1)c1ccccc1 [Tyrphostin B44, (+) enantiomer] | 154 ± 41%
CC[N+](CC)(CC)CCOc1ccc(/C=C/c2ccccc2)cc1 | 99.2 ± 19%
c1ccc(C(NCCNC(c2ccccc2)c2ccccc2)c2ccccc2)cc1 [AMN 082 dihydrochloride] | 35.1 ± 15%
c1ccc2sc(N3CCN(Cc4ccc5c(c4)OCO5)CC3)nc2c1 [2-[1-(4-Piperonyl)piperazinyl]benzothiazole] | 113 ± 20%
CN1CCN2c3ccccc3Cc3ccccc3C2C1 (centres undefined) [Mianserin hydrochloride] | 154 ± 39%
N=C(N)SCCc1ccc(OCc2ccc([N+](=O)[O-])cc2)cc1 [KB-R7943 mesylate] | < 0%
CCCCCCCCCCCCCCCC(=O)O[C@H](CC(=O)O)C[N+](C)(C)C (racemic) [(±)-Palmitoylcarnitine chloride] | 108 ± 22%
COc1ccc2c(c1)c(CC(=O)O)c(C)n2C(=O)c1ccc(Cl)cc1 [Indomethacin] | 150 ± 30%
Cc1cc(C)c(S(=O)(=O)Nc2ccccc2C(F)(F)F)c(C)c1 | 145 ± 10%
C=C1C(=O)O[C@H]2[C@H]1CC/C(C)=C/CC[C@@]1(C)O[C@@H]21 [Parthenolide] | 87.7 ± 4.2%
